Of roughly 8,800 targets only a part is listed; those with a hit were picked by preference. About 0.5% of all pairs of compound and target were hits.
Key:
Test in all cases: log2 fold change, soluble protein after heating vs DMSO (PISA); higher = thermal stabilisation; K562 lysate, 10 uM; active = over 0.2 and 3.5 SD of the protein, either way, in both replicates (recomputed)
alvocidib = compound: CN1CC[C@H](c2c(O)cc(O)c3c(=O)cc(-c4ccccc4Cl)oc23)[C@H](O)C1 [alvocidib]
Outline: (§1)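 Dounce homogenisation of K562 pellets in PBS pH 7.4 with 1 mM MgCl2 produced a crude extract, used at 1 mg/mL protein. Exposure to 10 μM compound lasted 30 min, and aliquots were then heated for 3 min across 48°C-58°C, pooled and brought to 0.5% NP-40 at 4°C. The supernatant after 21,000xg for 90 min was quantified by TMTpro 16plex LC-MS/MS with channel sums equalised. Duplicate values are given as log-two fold change in thermal stability relative to solvent controls.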

Tubastatin A = compound: CN1CCc2c(c3ccccc3n2Cc2ccc(C(=O)NO)cc2)C1 [Tubastatin A]
Outline: as §1

[1] = compound: CNC(=O)C1=CC=CC=C1NC2=NC(=NC=C2Cl)NC3=C(C=C(C=C3)N4CCOCC4)OC
Outline: as §1

defactinib = compound: CNC(=O)c1ccc(Nc2ncc(C(F)(F)F)c(NCc3nccnc3N(C)S(C)(=O)=O)n2)cc1 [defactinib]
Outline: as §1

[2] = compound: CNc1nc(-c2ccc3c(N)n[nH]c3c2)cc(N2C[C@@H](C(=O)NC3CCCCC3)CC[C@H]2C)n1
Outline: as §1

encorafenib = compound: COC(=O)N[C@@H](C)CNc1nccc(-c2cn(C(C)C)nc2-c2cc(Cl)cc(NS(C)(=O)=O)c2F)n1 [encorafenib]
Outline: as §1

[3] = compound: COC(=O)[C@H](CCSC)NC(=O)C1=C(C=C(C=C1)NC[C@H](CS)N)C2=CC=CC=C2
Outline: as §1

alisertib = compound: COc1cc(Nc2ncc3c(n2)-c2ccc(Cl)cc2C(c2c(F)cccc2OC)=NC3)ccc1C(=O)O [alisertib]
Outline: as §1

[4] = compound: COc1cc2nc(-c3cc(F)ccc3O)nc(N[C@@H]3CNC[C@H]3C(C)(C)O)c2cc1OC
Outline: as §1

gefitinib = compound: COc1cc2ncnc(Nc3ccc(F)c(Cl)c3)c2cc1OCCCN1CCOCC1 [gefitinib]
Outline: as §1

Measured: log2 fold change

RNF168 (UniProt Q8IYW5)
inactive: alvocidib 0.037 | Tubastatin A -0.03 | [1] 0.068 | defactinib -0.026 | [2] -0.03 | encorafenib -0.046 | [3] -0.102 | alisertib -0.078 | [4] -0.043 | gefitinib 0.079

SCAF1 (UniProt Q9H7N4)
inactive: alvocidib 0.054 | Tubastatin A 0.034 | [1] -0.051 | defactinib 0.046 | [2] 0.051 | encorafenib -0.028 | [3] -0.066 | alisertib 0.128 | [4] -0.02 | gefitinib 0.129

RNASEL (UniProt Q05823)
UniProt Q05823, sequence (Q05823 whole entry, looked up): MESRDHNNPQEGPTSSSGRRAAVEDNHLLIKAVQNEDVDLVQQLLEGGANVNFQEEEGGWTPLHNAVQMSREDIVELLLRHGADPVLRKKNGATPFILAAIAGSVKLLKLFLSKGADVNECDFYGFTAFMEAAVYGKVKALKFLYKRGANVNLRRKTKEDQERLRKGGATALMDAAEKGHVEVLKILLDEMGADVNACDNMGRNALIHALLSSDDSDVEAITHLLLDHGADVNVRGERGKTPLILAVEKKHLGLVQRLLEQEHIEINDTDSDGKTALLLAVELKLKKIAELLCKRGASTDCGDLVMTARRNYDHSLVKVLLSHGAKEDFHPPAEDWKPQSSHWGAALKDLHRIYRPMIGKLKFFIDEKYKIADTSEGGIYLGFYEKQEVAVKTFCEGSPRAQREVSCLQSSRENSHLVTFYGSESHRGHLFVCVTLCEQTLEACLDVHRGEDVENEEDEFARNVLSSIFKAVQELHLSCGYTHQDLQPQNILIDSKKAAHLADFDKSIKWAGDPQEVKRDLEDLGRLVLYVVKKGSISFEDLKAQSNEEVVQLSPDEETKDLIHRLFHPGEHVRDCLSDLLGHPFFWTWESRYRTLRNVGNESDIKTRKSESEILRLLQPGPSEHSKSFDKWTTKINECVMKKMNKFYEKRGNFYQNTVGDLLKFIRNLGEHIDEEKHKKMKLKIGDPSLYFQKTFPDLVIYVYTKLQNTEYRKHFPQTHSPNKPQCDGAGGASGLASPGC
inactive: alvocidib 0.054 | Tubastatin A -0.094 | [1] -0.034 | defactinib -0.02 | [2] 0.012 | encorafenib 0.029 | [3] 0.144 | alisertib -0.074 | [4] -0.035 | gefitinib 0.061

RPL27 (UniProt P61353)
inactive: alvocidib 0.049 | Tubastatin A 0.009 | [1] -0.015 | defactinib 0.006 | [2] 0.056 | encorafenib -0.015 | [3] 0.012 | alisertib 0.006 | [4] 0.006 | gefitinib -0.023

QTRT2 isoform 4 (UniProt Q9H974)
UniProt Q9H974, sequence (Q9H974 whole entry, looked up): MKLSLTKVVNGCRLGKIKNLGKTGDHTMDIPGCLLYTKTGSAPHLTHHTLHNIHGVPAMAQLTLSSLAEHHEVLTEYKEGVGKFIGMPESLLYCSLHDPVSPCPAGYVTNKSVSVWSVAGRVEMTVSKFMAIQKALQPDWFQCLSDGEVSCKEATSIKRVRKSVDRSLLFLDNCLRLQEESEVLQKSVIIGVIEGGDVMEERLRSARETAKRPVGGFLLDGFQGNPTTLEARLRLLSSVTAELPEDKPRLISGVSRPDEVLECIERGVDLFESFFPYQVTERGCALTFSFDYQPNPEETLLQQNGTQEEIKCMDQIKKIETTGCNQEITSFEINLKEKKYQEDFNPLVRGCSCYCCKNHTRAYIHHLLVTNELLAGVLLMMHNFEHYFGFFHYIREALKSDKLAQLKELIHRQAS
inactive: alvocidib -0.105 | Tubastatin A 0.003 | [1] 0.018 | defactinib -0.014 | [2] 0 | encorafenib -0.018 | [3] -0.044 | alisertib 0.016 | [4] 0.008 | gefitinib 0.031

RAP1B (UniProt P61224)
UniProt P61224, sequence (P61224 whole entry, looked up): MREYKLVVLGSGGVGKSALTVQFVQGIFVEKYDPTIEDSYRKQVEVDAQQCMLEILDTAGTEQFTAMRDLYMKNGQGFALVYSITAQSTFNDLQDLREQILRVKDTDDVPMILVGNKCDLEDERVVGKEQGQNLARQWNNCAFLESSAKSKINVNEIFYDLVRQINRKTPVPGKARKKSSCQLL
inactive: alvocidib 0.039 | Tubastatin A 0.05 | [1] 0.005 | defactinib 0.02 | [2] 0.025 | encorafenib 0.011 | [3] -0.034 | alisertib 0.015 | [4] 0.057 | gefitinib -0.054

SAMHD1 (UniProt Q9Y3Z3)
UniProt Q9Y3Z3, sequence (Q9Y3Z3 whole entry, looked up): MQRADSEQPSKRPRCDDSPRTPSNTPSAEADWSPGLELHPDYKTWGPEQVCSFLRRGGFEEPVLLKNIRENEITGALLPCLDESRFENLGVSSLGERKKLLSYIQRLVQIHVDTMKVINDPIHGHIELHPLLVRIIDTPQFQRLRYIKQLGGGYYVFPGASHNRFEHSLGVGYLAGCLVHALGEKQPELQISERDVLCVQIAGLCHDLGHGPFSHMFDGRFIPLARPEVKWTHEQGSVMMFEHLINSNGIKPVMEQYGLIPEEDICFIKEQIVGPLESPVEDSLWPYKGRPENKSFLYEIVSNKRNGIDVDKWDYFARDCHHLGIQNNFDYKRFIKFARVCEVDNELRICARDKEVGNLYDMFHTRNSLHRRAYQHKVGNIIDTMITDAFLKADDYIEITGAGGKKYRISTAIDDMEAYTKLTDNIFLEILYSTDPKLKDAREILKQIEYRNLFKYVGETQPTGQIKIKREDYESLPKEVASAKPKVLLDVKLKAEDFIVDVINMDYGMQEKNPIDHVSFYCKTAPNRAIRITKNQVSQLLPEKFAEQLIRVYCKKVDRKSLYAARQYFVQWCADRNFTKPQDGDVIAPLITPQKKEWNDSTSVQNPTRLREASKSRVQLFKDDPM
inactive: alvocidib -0.019 | Tubastatin A -0.072 | [1] 0.041 | defactinib -0.021 | [2] -0.015 | encorafenib 0 | [3] 0.099 | alisertib -0.013 | [4] 0.02 | gefitinib 0.044

REEP6 (UniProt Q96HR9)
UniProt Q96HR9, sequence (Q96HR9 whole entry, looked up): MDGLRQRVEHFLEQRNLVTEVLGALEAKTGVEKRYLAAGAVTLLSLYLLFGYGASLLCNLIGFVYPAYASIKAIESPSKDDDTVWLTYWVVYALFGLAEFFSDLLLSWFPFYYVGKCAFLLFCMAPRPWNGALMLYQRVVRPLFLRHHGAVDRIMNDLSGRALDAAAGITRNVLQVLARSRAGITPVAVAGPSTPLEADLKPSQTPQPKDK
inactive: alvocidib -0.089 | Tubastatin A 0.045 | [1] 0.02 | defactinib 0.056 | [2] -0.013 | encorafenib 0.076 | [3] -0.025 | alisertib 0.032 | [4] -0.036 | gefitinib -0.175

RBM23 isoform 2 (UniProt Q86U06)
UniProt Q86U06, sequence (Q86U06 whole entry, looked up): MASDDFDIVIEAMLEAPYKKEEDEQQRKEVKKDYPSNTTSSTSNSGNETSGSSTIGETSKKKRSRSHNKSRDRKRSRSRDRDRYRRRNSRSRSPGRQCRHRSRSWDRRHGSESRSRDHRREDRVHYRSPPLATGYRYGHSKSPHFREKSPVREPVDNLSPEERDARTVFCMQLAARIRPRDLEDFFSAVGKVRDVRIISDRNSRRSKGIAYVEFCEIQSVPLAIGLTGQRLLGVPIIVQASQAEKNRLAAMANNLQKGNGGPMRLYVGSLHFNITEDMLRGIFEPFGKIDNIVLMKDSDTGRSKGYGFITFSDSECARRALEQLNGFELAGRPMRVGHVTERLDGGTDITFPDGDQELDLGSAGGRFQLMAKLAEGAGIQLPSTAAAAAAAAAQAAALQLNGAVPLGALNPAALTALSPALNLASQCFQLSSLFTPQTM
inactive: alvocidib -0.056 | Tubastatin A -0.084 | [1] 0.133 | defactinib -0.037 | [2] 0.181 | encorafenib 0.335 | [3] -0.003 | alisertib 0.11 | [4] 0.137 | gefitinib 0.057

RABEPK (UniProt Q7Z6M1)
UniProt Q7Z6M1, sequence (Q7Z6M1 whole entry, looked up): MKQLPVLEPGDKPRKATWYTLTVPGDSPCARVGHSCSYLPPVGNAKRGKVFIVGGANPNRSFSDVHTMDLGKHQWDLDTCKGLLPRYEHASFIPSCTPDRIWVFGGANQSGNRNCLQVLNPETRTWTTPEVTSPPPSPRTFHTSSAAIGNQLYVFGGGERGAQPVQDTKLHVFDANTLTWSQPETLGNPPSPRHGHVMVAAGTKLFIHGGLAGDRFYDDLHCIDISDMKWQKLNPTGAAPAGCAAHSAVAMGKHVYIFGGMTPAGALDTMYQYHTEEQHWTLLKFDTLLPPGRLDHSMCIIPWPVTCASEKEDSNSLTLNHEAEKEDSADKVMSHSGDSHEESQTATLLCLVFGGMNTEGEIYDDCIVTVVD
inactive: alvocidib 0.03 | Tubastatin A -0.048 | [1] 0.004 | defactinib 0.014 | [2] -0.025 | encorafenib 0.004 | [3] 0.032 | alisertib 0.002 | [4] 0 | gefitinib 0.01

RNF123 (UniProt Q5XPI4)
UniProt Q5XPI4, sequence (Q5XPI4 whole entry, looked up): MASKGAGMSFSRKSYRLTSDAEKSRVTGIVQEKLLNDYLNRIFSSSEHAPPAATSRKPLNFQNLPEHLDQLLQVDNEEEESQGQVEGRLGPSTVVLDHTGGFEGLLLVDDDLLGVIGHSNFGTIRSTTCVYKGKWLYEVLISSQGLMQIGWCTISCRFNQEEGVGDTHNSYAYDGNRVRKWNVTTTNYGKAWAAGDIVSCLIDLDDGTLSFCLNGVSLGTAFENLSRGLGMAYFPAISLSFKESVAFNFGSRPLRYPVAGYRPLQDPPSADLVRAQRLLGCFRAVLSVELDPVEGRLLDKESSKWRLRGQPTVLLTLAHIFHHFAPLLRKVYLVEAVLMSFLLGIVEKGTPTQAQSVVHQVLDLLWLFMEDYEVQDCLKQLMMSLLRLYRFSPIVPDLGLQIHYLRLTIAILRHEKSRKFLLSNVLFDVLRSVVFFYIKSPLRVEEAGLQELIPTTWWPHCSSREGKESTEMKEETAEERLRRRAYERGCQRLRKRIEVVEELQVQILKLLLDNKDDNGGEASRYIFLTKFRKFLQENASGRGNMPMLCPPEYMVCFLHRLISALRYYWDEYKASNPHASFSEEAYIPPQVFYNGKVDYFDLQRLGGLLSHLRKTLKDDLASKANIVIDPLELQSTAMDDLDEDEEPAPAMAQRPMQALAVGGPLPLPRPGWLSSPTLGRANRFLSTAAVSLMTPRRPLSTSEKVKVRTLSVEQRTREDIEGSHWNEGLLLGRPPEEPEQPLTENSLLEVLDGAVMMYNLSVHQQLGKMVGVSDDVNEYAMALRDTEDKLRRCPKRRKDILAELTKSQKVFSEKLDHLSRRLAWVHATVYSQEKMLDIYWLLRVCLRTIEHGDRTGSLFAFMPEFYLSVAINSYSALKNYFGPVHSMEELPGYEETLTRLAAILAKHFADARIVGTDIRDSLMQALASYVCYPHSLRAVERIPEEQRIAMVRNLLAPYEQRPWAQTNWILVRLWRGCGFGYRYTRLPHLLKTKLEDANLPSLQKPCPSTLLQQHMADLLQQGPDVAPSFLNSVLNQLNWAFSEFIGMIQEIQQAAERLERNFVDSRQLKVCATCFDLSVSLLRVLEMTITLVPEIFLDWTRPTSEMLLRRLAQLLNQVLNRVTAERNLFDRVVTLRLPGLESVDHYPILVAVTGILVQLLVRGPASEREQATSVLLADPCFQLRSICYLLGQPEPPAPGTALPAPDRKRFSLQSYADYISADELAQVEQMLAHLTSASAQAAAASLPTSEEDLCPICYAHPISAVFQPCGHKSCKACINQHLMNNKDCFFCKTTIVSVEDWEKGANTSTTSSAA
inactive: alvocidib 0.011 | Tubastatin A -0.047 | [1] -0.002 | defactinib -0.027 | [2] 0.017 | encorafenib 0.044 | [3] -0.062 | alisertib -0.004 | [4] 0.017 | gefitinib 0.011

RFC4 (UniProt P35249)
UniProt P35249, sequence (P35249 whole entry, looked up): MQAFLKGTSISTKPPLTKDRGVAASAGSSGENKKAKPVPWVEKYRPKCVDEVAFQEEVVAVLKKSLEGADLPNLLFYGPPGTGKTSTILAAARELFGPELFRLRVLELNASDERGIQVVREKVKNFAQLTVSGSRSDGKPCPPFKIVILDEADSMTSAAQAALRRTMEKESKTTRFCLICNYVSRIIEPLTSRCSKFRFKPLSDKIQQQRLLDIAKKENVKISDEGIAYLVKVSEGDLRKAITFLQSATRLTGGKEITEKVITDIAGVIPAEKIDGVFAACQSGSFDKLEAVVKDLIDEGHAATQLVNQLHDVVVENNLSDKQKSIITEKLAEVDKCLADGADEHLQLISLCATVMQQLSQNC
inactive: alvocidib -0.018 | Tubastatin A -0.119 | [1] 0.018 | defactinib 0.009 | [2] -0.043 | encorafenib 0.018 | [3] 0.088 | alisertib 0.022 | [4] 0.003 | gefitinib -0.006

RFC2 (UniProt P35250)
inactive: alvocidib -0.025 | Tubastatin A -0.21 | [1] -0.012 | defactinib 0.023 | [2] -0.055 | encorafenib 0.042 | [3] 0.113 | alisertib 0.014 | [4] 0.005 | gefitinib 0.007

RAB3IL1 (UniProt E9PK89)
inactive: alvocidib -0.008 | Tubastatin A -0.025 | [1] 0.023 | defactinib 0.123 | [2] 0.005 | encorafenib 0.047 | [3] 0.024 | alisertib 0.032 | [4] -0.07 | gefitinib 0

RSU1 (UniProt Q15404)
UniProt Q15404, sequence (Q15404 whole entry, looked up): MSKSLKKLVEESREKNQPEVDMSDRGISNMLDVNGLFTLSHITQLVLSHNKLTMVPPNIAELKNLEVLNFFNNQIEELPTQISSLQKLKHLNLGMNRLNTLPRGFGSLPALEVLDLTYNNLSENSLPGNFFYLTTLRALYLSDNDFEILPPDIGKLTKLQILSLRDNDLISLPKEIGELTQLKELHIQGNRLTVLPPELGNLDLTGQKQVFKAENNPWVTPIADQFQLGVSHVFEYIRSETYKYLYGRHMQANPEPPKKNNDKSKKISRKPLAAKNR
inactive: alvocidib 0.12 | Tubastatin A 0.057 | [1] -0.021 | defactinib -0.042 | [2] -0.008 | encorafenib -0.035 | [3] -0.035 | alisertib -0.005 | [4] 0.015 | gefitinib 0.023

Source: the supplement of paper PMC10849652
